Our source for the inhibition (viability loss, TRAIL sensitization) values is PubChem BioAssay AID624354 (Sanford-Burnham Center for Chemical Genomics, 2012).

Where “and” joins values, the source holds several entries; their conditions need not be identical. Identical values can stand only once. Hit rate of the full screen: of about 360,000 compounds, about 3,800 (1.1%) were called active.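 Rule for the calls: active = compounds causing at least 50% loss of cell viability in the single-dose screen, relative to plate controls; inactive = the rest.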 The full list was thinned out, with actives kept by preference.

A short description of the assay: TRAIL-exposed caspase-8 expressing cell killing – NB7+C8 cells, ATPlite luminescence, TRAIL sensitizer project, primary screen (AID 624354). The following applies: at 10 µM, active compounds read high.
As for `COc1cccc(-c2nc3ccc(N4CCN(C)CC4)cc3[nH]2)c1`, the inhibition (viability loss, TRAIL sensitization) is 86.3% (active).

Take `CN1CCc2cc3c(cc2[C@H]1[C@@H]1OC(=O)c2c1ccc1c2OCO1)OCO3`: the inhibition (viability loss, TRAIL sensitization) is -20.1% (inactive).

For the compound `CN1C2C=C(N(C(=O)c3ccc(Cl)cc3)c3ccccc3)CC1CC2` (stereo not given), the inhibition (viability loss, TRAIL sensitization) is -8.37% (inactive).

Take `Nc1ccc(Cc2ccc(N)c(Cl)c2)cc1Cl`: the inhibition (viability loss, TRAIL sensitization) is 2.29% (inactive).

For `COc1ccccc1CN1CCN(C(=O)Cc2ccccc2)CC1`, the inhibition (viability loss, TRAIL sensitization) is -10.1% (inactive).

Turning to `COc1ccccc1N1CCN(C(CNC(=O)Oc2ccccc2)c2cccnc2)CC1` (stereo not given), the inhibition (viability loss, TRAIL sensitization) is -5.13% (inactive).

On to `CCC1(CC(C)c2ccccc2)C(=O)NC(=O)NC1=O` (stereo not given), for which the inhibition (viability loss, TRAIL sensitization) was -15.1% (inactive).

Turning to `CCOC(=O)[C@]12Cc3ccccc3[C@H]1N(C1CCCCC1)C(=O)c1cc(OC)ccc12`, the inhibition (viability loss, TRAIL sensitization) is 79.1% (active).

For `O=c1[nH]c(CN2CC=C(c3ccccc3)CC2)nc2scc(-c3cccs3)c12`, the inhibition (viability loss, TRAIL sensitization) was -10.4% (inactive).

For `CCC(=O)c1ccc(OCC(=O)N2CCN(CC(=O)Nc3ccc(C)cc3)CC2)cc1`, the inhibition (viability loss, TRAIL sensitization) is 1.16% (inactive).

Consider `Cc1ccc(Cn2c(C)c3cnn(CC(=O)N4CCC5(CC4)OCCO5)c(=O)c3c2C)cc1`, for which the inhibition (viability loss, TRAIL sensitization) was 2.81% (inactive).

In the case of `O=C(O)C1CSC(c2cccnc2)N1` (stereo not given), the inhibition (viability loss, TRAIL sensitization) is -7.34% (inactive).

In the case of `O=Cc1cn(Cc2ccc(F)cc2Cl)c2ccccc12`, the inhibition (viability loss, TRAIL sensitization) is 17.7% (inactive).

Turning to `CCCCCCCCCCCCn1ccc(=N)cc1`, the inhibition (viability loss, TRAIL sensitization) was 62.5% (active).

On to `C=Cn1ccnc1P(=S)(c1cc(N(CC)CC)ns1)c1nccn1C=C`, for which the inhibition (viability loss, TRAIL sensitization) was -19.8% (inactive).

With `COc1ccc(-n2c(O)c(C(C)=Nc3ccc4c(c3)CCC4)c(=O)[nH]c2=O)cc1`, the inhibition (viability loss, TRAIL sensitization) was 7.82% (inactive).

Regarding `Cc1ncoc1C(=O)NCC1=C(c2cccc3ccccc23)C[C@@H]2CC[C@H]1N2Cc1ccco1`, the inhibition (viability loss, TRAIL sensitization) was 14.8% (inactive).

Turning to `C=C(C)C1(CCCC)C(=O)NC(=S)NC1=O`, the inhibition (viability loss, TRAIL sensitization) is 6.23% (inactive).

Consider `CC(C)Nc1nc(Cl)nc(NC(C)C)n1`, for which the inhibition (viability loss, TRAIL sensitization) was -4.77% (inactive).

As for `C=CCN1C(=O)NC(=O)/C(=C/c2ccc(OCC(=O)Nc3ccc(C)cc3)cc2)C1=O`, the inhibition (viability loss, TRAIL sensitization) is 6.1% (inactive).

With `CCOC(=O)[C@]12Cc3cc(OC)ccc3[C@H]1N(C(C)C)C(=O)c1ccccc12`, the inhibition (viability loss, TRAIL sensitization) is 39.4% (inactive).

With `CCC/C(=N\O)c1c[nH]c2ccccc12`, the inhibition (viability loss, TRAIL sensitization) was -8.01% (inactive).

For `CN(C)C(=O)Oc1cc(OC(=O)N(C)C)cc(C(O)CNC(C)(C)C)c1` (stereo not given), the inhibition (viability loss, TRAIL sensitization) was -5.27% (inactive) and 5.89% (inactive).

With `CCC(=O)CC(c1ccc([N+](=O)[O-])cc1)c1c(O)c2ccccc2oc1=O` (stereo not given), the inhibition (viability loss, TRAIL sensitization) was 4.29% (inactive).

With `CNC(=O)O/N=C(\N)Cc1csc2ccccc12`, the inhibition (viability loss, TRAIL sensitization) was -3.67% (inactive).

As for `Cc1cc2ccccn2c1C(C[N+](=O)[O-])c1c(F)cccc1Cl` (stereo not given), the inhibition (viability loss, TRAIL sensitization) was -0.261% (inactive).

Take `C[C@]12CC[C@H](O)C[C@H]1CC[C@@H]1C2CC[C@]2(C)[C@@H](C3=CC(=O)OC3)[C@@H](O)C[C@]12O` (stereo not given in full): the inhibition (viability loss, TRAIL sensitization) was 48.7% (inactive).

For `C/C(=N/O)c1ccc2ccc3ccccc3c2c1`, the inhibition (viability loss, TRAIL sensitization) is 0.44% (inactive).

With `CNC(=O)O/N=C(\N)Cc1csc2ccc(Cl)cc12`, the inhibition (viability loss, TRAIL sensitization) is 70.7% (active).

As to `CC1CNCCN1c1ccc(Cl)cc1` (stereo not given), the inhibition (viability loss, TRAIL sensitization) was -10.4% (inactive).

As for `CC(=O)OC1C2(CC3N4C(=O)C5(CO)SSC4(CC31O)C(=O)N5C)OC(C)C(C)(C)C2=O` (stereo not given), the inhibition (viability loss, TRAIL sensitization) was 84.2% (active).

Consider `CCOc1ccc(-c2cc(C)[n+](CCN(CC)CC)c(-c3ccc(OCC)cc3)c2)cc1`, for which the inhibition (viability loss, TRAIL sensitization) was 64.8% (active).

On to `CCN1CCN(Cc2cc(OC)c3c(c2)OCO3)CC1`, for which the inhibition (viability loss, TRAIL sensitization) was 3.55% (inactive).

With `COC1C(O)C(C)OC(OC2CCC3(C=O)C(CCC4C3CCC3(C)C(C5=CC(=O)OC5)CCC43O)C2)C1O` (stereo not given), the inhibition (viability loss, TRAIL sensitization) was 74.4% (active).

Consider `OC(Cn1c2ccccc2c2ccccc21)C[n+]1ccccc1` (stereo not given), for which the inhibition (viability loss, TRAIL sensitization) is -9.29% (inactive).
